One may read the AC50 as the midpoint of the concentration-response curve, whichever way the signal moves.

Several values for one entry are separate records, joined by “and”; a condition that tells them apart may be missing. Equal entries are not always repeated. A structure can be active in one record and inactive in another. Activity calls are given as the source filed them. The calls were made as follows: active = hit-call score of the fitted dose curve at least 0.9, where 1 is the maximum; inactive = score below 0.9.

Chain of Paired box protein Pax-6 (Homo sapiens) (P26367 whole entry, looked up): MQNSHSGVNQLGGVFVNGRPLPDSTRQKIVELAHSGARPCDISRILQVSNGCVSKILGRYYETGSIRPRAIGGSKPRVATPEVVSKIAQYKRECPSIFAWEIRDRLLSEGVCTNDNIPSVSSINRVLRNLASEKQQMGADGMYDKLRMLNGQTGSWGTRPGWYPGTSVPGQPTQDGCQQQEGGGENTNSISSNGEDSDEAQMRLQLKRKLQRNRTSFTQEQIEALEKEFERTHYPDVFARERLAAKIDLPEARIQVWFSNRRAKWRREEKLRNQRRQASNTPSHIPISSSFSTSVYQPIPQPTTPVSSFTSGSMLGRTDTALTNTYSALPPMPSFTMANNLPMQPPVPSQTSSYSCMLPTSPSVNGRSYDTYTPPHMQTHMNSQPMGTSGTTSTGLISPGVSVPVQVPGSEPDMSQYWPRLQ

The experiment addresses Paired box protein Pax-6 (Homo sapiens) (UniProt P26367). Description: ATG_Pax6_CIS: Attagene CIS-FACTORIAL HepG2 Assay for human Paired Box 6 (PAX6) (AID 2282956). The conditions noted are these: HepG2 CIS-FACTORIAL PAX6 reporter transcription, RNA readout; actives raise or lower the signal. The protocol:
ATG_CIS is a cell-based, multiplexed-readout assay that uses HepG2, a human liver cell line, with measurements taken at 24 hours after chemical dosing in a 24-well plate.ATG_Pax6_CIS is one of 52 assay component(s) measured or calculated from the ATG_CIS assay. It is designed to make measurements of mRNA induction, a form of inducible reporter, as detected with fluorescence intensity signals by Reverse transcription polymerase chain reaction (RT-PCR) and Capillary electrophoresis technology.Data from the assay component ATG_Pax6_CIS was analyzed into 1 assay endpoint. This assay endpoint, ATG_Pax6_CIS, was analyzed with bidirectional fitting relative to DMSO as the negative control and baseline of activity. Using a type of inducible reporter, measures of mRNA for gain or loss-of-signal activity can be used to understand the reporter gene at the transcription factor-level as they relate to the gene PAX6. Furthermore, this assay endpoint can be referred to as a primary readout, because this assay has produced multiple assay endpoints where this one serves a reporter gene function. To generalize the intended target to other relatable targets, this assay endpoint is annotated to the dna binding intended target family, where the subfamily is paired box protein.
Human liver HepG2 cells are transiently transfected with multiple reporter transcription units (MRTUs) in 6-well plates using FuGene 6 reagent (Roche; 3 ml FuGene/1 mg DNA). The MRTU constructs are regulated by a cis-regulating element (promoter). […] A major difference between the CIS and TRANS system is that in CIS activities of endogenous TFs are measured, whereas the TRANS assay evaluates changes in activities of exogenous, chimeric NR-Gal4 proteins. […] At the end of 24 hour incubation, total RNA was isolated using TriZol reagent (Invitrogen). The isolated RNA is then reverse-transcribed using oligo(dT) primer and Mo-MLV reverse transcriptase (Invitrogen) with DNAse I (Ambion) treatment for 30 min. The one-tenth of the produced cDNA was amplified by PCR using Taq DNA polymerase (Invitrogen) and two reporter sequence-specific primers. The PCR products were fluorescently labeled by primer extension with 6-arboxyfluorescein (6-FAM) 5'-labeled reporter sequence-specific primer (2 min at 95 C, 20 s at 68 C and 10 min at 72 C) and these products were digested with 5U of HpaI (New England Biolabs) for 2h at 37 C. The fragments were purified using Qiaquick PCR columns (Qiagen), analyzed on an ABI 3130xL genetic analyzer (Applied Biosystems) with peak positions identified by using a set of X-rhodamine (ROX)-labeled MapMarker1000 molecular weight standards (BioVentures). The raw capillary electrophoresis data was processed using Attagraph software (Attagene).
`CCCCCCOC(=O)c1ccccc1C(=O)OCCCCCC`: the compound was classed as inactive.
Consider `C=CC(=O)NCNC(=O)C=C`, for which the outcome was inactive.
For `Oc1c(Cl)c(Cl)c(Cl)c(Cl)c1Cl`, the AC50 is 50 µM (active) and 14 µM (active) and 34 µM (active).
In the case of `Sc1ccccc1`, the compound was classed as inactive.
On to `O=C(O)C(F)(F)C(F)(F)C(F)(F)C(F)(F)C(F)(F)C(F)(F)C(F)(F)C(F)(F)F`, for which the outcome was inactive; the AC50 is 224 µM (active) and 50 µM (active).
As to `Nc1ccc(-c2ccc(N)cc2)cc1`, the outcome was inactive.
Consider `O=C(O)C(F)(F)C(F)(F)C(F)(F)C(F)(F)C(F)(F)C(F)(F)C(F)(F)C(F)(F)C(F)(F)F`, for which the AC50 is 49 µM (active) and 33 µM (active) and 54.8 µM (active).
For the compound `CCC(=O)O[C@H]1CC[C@H]2[C@@H]3CCC4=CC(=O)CC[C@]4(C)[C@H]3CC[C@]12C`, the call was inactive; the AC50 is 132 µM (active) and 100 µM (active).
As to `CCSC(=O)N(CC)C1CCCCC1`, the outcome was inactive.
As to `CC1=C2C[C@H]3[C@@H](CC=C4C[C@@H](O)CC[C@@]43C)[C@@H]2CC[C@]12O[C@@H]1C[C@H](C)CN[C@H]1[C@H]2C`, the half-maximal activity concentration (AC50) was 13.5 µM (active).
`CCC(C)(c1ccc(O)cc1)c1ccc(O)cc1`: the AC50 was 52.8 µM (active) and 62.6 µM (active) and 24.6 µM (active); the call was inactive.
As for `Oc1ccc(Cl)cc1Cl`, the compound was called inactive.
Same read-out and setting: the entry for `CCOP(=S)(OCC)SCSC(C)(C)C` is “inactive”.
Regarding `CC(c1ccc(O)cc1)(c1ccc(O)cc1)c1ccc(O)cc1`, the AC50 was 11.1 µM (active).
For the compound `O=C(O)C(F)(F)C(F)(F)C(F)(F)C(F)(F)C(F)(F)F`, the compound was classed as inactive.
With `NS(=O)(=O)C(F)(F)C(F)(F)C(F)(F)C(F)(F)C(F)(F)C(F)(F)C(F)(F)C(F)(F)F`, the AC50 was 54.8 µM (active) and 92.1 µM (active); the compound was called inactive.
On to `Cc1cc(-c2ccc(N)c(C)c2)ccc1N`, for which the outcome was inactive.
On the same count and under the same terms, the result for `CCNc1nc(NC(C)C)nc(SC)n1` reads “inactive”.
For the compound `ClC(Cl)=C(c1ccc(Cl)cc1)c1ccc(Cl)cc1`, the concentration at half-maximal activity (AC50) was 100 µM (active) and the result was inactive.
Turning to `ClC1=C(Cl)[C@]2(Cl)[C@@H]3[C@@H]4C[C@@H]([C@H]5O[C@@H]45)[C@@H]3[C@@]1(Cl)C2(Cl)Cl`, the result was inactive.
For `O=C(NC(=O)c1c(F)cccc1F)Nc1cc(Cl)c(OC(F)(F)C(F)F)c(Cl)c1`, the result was inactive.
On the same count and under the same terms, the entry for `ClC1=C(Cl)[C@]2(Cl)[C@@H]3[C@H]4C[C@H]([C@@H]5O[C@H]45)[C@@H]3[C@@]1(Cl)C2(Cl)Cl` is “inactive”; for `CN(C)CCO` it is “inactive”.
Turning to `Cc1cc(O)ccc1Cl`, the call was inactive.
For `COc1ccc(O)c(C(C)(C)C)c1`, the AC50 was 146 µM (active).
With `Cc1ccc(O)c(C)c1`, the result was inactive.
In the case of `Cc1ccccc1[N+](=O)[O-]`, the compound was classed as inactive.
In the case of `Cc1cc2c3c(c1)C(c1ccccc1)=N[C@@H](NC(=O)c1ccncc1)C(=O)N3CC2`, the AC50 was 100 µM (active).
In the case of `O=C(N[C@H]1CN2CCC1CC2)c1cc2ccoc2cn1`, the result was inactive.
With `C[C@]12CCC(=O)C=C1CC[C@@H]1[C@@H]2CC[C@]2(C)C(=O)CC[C@@H]12`, the outcome was inactive.
`CC#Cc1cc(C)nc(Nc2ccccc2)n1`: the concentration at half-maximal activity (AC50) was 68.1 µM (active).
Take `c1cc2ccc3cccc4ccc(c1)c2c34`: the outcome was inactive.
As for `Oc1ccc(C(c2ccc(O)cc2)(C(F)(F)F)C(F)(F)F)cc1`, the AC50 is 8.18 µM (active) and 16.2 µM (active); the compound was called inactive.
As to `COS(=O)(=O)OC`, the call was inactive.

These data come from PubChem BioAssay (EPA / NIEHS).
